Compound activity as filed in PubChem BioAssay.
Only a selection was taken, and hits are over-represented in it overall.
ClpP mod: qHTS Assay for Activators of ClpP; Potency, µM (series often up to 57.5 µM), without a hit: at the top dose activity change, negative = active; purified B. subtilis ClpP, FRET peptide cleavage, 20 min; ATP-dependent Clp protease proteolytic subunit (Bacillus subtilis (strain 168)), P80244; AID 651965, 2013; hit rate 1.9% among 340,000; active = well fitted falling curve with a large enough effect; inconclusive = small, poorly fitted or top-dose-only effect; inactive = no such curve, though single readings can be large or run the other way; note: potency is the fitted concentration of half-maximal effect; the source files actives as falling curves though it sought activators and does not explain the sign; nearly all actives have a fitted effect of over 65% in size
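Buffer: 100 mM Tris/HCl pH8, 100 mM KCl, 0.05% low protease BSA, 2.5% glycerol, 0.01% Tween-20. ClpP 10 microg/mL final; 20 min RT; delta FRET normalized to ADEP and DMSO controls.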
RGS4 inh: Inhibitors of Regulator of G Protein Signaling (RGS) 4: qHTS. hit rate 0.039% among 390,000. Transcreener GDP fluorescence polarization, RGS4-accelerated GTP hydrolysis. Potency, µM (top dose mostly 114 µM), for inactives: at the top dose activity change, negative = inhibition, actives largely listed as inhibitors. Regulator of G-protein signaling 4 (Homo sapiens), P49798. AID 504845, 2011; note: potency is the fitted concentration of half-maximal effect; % is set by controls: 0 for no effect and ±100 for the full control effect; nearly all actives have a fitted effect of over 75% in size
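MLSMR compounds (23 nl, pin-transferred) preincubated 10 min at room temperature with a 500nM (2x) first reagent, then RGS4 at 900nM (2x) plus Transcreener GDP mix added; fluorescence polarization (620/688 nm) read before and after 90 min at 30 °C.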
LDHA block: qHTS assay for inhibitors of human lactate dehydrogenase. activity change, % (values are at about 110 or 230 µM). purified LDHA, NADH/diaphorase-resazurin fluorescence; active compounds read low. hit rate 0.15% among 480,000; in the data active = activity change below about -30%; inconclusive = mostly about -25% to -30%;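 note: plate controls were DMSO wells for no effect and wells without enzyme for full effect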
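Resorufin fluorescence (ex540/em590), read at 0 and 20 min after diaphorase/resazurin addition, reports the NADH left after a 5 min room-temperature reaction of 2 nM human LDH5 with 0.06 mM NADH and 0.2 mM pyruvate.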
S-ASM inh: Inhibitors of Secretory Acid Sphingomyelinase (S-ASM): qHTS. hit rate 0.006% among 340,000. placental ASM, HMU-PC fluorogenic substrate, 60 min. Potency, µM (doses to about 57.5 µM), inactives show top-dose activity change, negative = inhibition, most hits filed as inhibitors. Sphingomyelin phosphodiesterase (Homo sapiens), P17405; note: potency is the fitted concentration of half-maximal effect
Target sequence (P17405 47-631 limits assumed): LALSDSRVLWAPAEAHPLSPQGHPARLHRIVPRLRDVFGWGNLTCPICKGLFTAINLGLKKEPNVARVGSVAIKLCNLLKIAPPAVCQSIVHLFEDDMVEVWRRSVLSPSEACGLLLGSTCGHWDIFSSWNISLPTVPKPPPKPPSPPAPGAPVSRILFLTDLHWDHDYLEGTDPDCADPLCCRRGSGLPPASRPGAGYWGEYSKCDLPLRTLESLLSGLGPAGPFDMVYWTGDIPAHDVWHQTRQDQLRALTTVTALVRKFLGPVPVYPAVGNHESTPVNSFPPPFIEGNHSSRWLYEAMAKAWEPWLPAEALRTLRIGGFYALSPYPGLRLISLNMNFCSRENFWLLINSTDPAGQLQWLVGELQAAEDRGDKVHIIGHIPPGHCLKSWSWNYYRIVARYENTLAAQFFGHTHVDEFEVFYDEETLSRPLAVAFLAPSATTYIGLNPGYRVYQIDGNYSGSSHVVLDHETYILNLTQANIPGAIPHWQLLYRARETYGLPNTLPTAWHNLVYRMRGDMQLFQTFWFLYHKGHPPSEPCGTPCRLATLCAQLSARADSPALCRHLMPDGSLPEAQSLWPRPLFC
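Human placenta-derived ASM preincubated with compound 10 min at room temperature, then reacted with 9 uM (final) fluorogenic HMU-PC substrate for 60 min at 37 C. Stop solution raises pH to 10; fluorescence read at Ex 386/Em 447 nm.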
Mito fusion yeast: qHTS Assay for Small Molecule Inhibitors of Mitochondrial Division or Activators of Mitochondrial Fusion. hit rate 0.23% among 320,000. S. cerevisiae fusion-defective mutant growth rescue, CellTiterGlo 48 h. Potency, µM (titrated, usually from 46.1 µM), without a hit: at the highest dose growth rescue (activation), actives largely listed as activators; note: potency is the fitted concentration of half-maximal effect; % of control where 0% means no effect; nearly all actives have a fitted effect of over 45% in size
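Yeast fusion mutant, YPEG (non-fermentable carbon), compound, 48 h at 37C non-permissive; CellTiterGlo added, 10 min RT, luminescence read. Rescued growth = division inhibition.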
IDH1 R132H inh: qHTS for Inhibitors of mutant isocitrate dehydrogenase 1 (IDH1): qHTS; IDH1-R132H enzyme, NADPH consumption, diaphorase/resazurin fluorescence; AID 602179, 2012; hit rate 0.093% among 390,000; Potency, µM (titrated, usually from 76.6 µM), without a hit: at the top dose activity change, negative = inhibition, most hits filed as inhibitors; Isocitrate dehydrogenase [NADP] cytoplasmic (Homo sapiens), O75874; note: potency is the fitted concentration of half-maximal effect; % is set by controls: 0 for no effect and ±100 for the full control effect; nearly all actives have a fitted effect of over 65% in size
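IDH1-R132H (0.5 ug/mL) preincubated 30 min with compound, then NADPH (0.016 mM) and alpha-KG (2 mM) added; 80 min at RT, pH 7.5. Remaining NADPH coupled via diaphorase/resazurin to fluorescence (540/590 nm); concentration-response curves normalized to no-enzyme control.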
Starred values were filed as active, the others as inactive; ! = repeats disagree; [ ] = another dose, or the depositor's remark. Unless noted, calls come from the whole dose curve; as a rule, active = well fitted curve in the direction sought with a large enough effect; inconclusive = small, poorly fitted or top-dose-only effect, or another doubt; inactive = no such curve, though single readings can be large; an effect the other way counts as inactive or inconclusive.

Results for COc1ccc(-n2cc(-c3ccccc3)[nH]c2=S)cc1 ?
ClpP mod: 14µM*; RGS4 inh: inconclusive; LDHA block: -5; S-ASM inh: -2%; Mito fusion yeast: 11%; IDH1 R132H inh: 5%

Results for CCOC(=O)c1c(-c2ccc(OC)c(OC)c2)csc1NC(=O)C1CCCCC1 ?
LDHA block: 2

Results for CCCCN(CCCC)c1nc(-c2ccccc2)nc2ccccc12 ?
ClpP mod: inconclusive; RGS4 inh: -4%; LDHA block: -4; IDH1 R132H inh: 17%

How did O=[N+]([O-])c1ccc2oc(C(O)c3cccc(Cl)c3)cc2c1 (stereo not given) do in these assays?
RGS4 inh: 0%; LDHA block: 3; S-ASM inh: -1%; Mito fusion yeast: 25µM*; IDH1 R132H inh: -18%

What do the screens show for `CCc1ccccc1N(C)S(=O)(=O)c1ccc2[nH]cc(C(=O)O)c(=O)c2c1`?
ClpP mod: 1%; RGS4 inh: 1%; LDHA block: -42*; S-ASM inh: 16%; Mito fusion yeast: -5%; IDH1 R132H inh: 2%

How did CCn1c2ccccc2c2cc(/C=N/NC(=O)c3ccccc3)ccc21 do in these assays?
ClpP mod: 22µM*; RGS4 inh: 3%; LDHA block: -8; S-ASM inh: 56%; Mito fusion yeast: 3%; IDH1 R132H inh: 10%

How did CCCCN(C)C(=O)C1CCCN(S(=O)(=O)c2ccc3c(c2)CC(C)N3C(=O)C2CC2)C1 (stereo not given) do in these assays?
ClpP mod: 1%; RGS4 inh: -23%; LDHA block: 3; S-ASM inh: 2%; Mito fusion yeast: 1.1µM*; IDH1 R132H inh: 0%

Results for CN1CCN(c2ccc(NC(=O)c3ccc(F)cc3Cl)nc2)CC1 ?
LDHA block: 8

Results for CCOc1ccc2nc(SCC(=O)N3CCCCCC3)c(C#N)cc2c1 ?
ClpP mod: -9%; RGS4 inh: -16%; LDHA block: 5; S-ASM inh: 60%; Mito fusion yeast: 9%; IDH1 R132H inh: 9%

What do the screens show for `CC1=C(C(=O)OC(C)C)C(c2ccc(N(C)C)cc2)C2=C(CC(C)(C)CC2=O)N1` (stereo not given)?
ClpP mod: 5%; RGS4 inh: 21%; LDHA block: 8; S-ASM inh: 40%; Mito fusion yeast: -3%; IDH1 R132H inh: 10%

What do the screens show for `Cc1cc(SCC(=O)NCC(=O)N(C)C)nc2c(C)cccc12`?
LDHA block: 1

Results for CCC(=O)Nc1cc2c(C)cc(=O)oc2cc1C ?
ClpP mod: 32µM*; RGS4 inh: -22%; LDHA block: 0; S-ASM inh: 2%; Mito fusion yeast: -3%; IDH1 R132H inh: 6%

Results for CCOC(=O)c1cccnc1SCc1cc(=O)n2ccccc2n1 ?
ClpP mod: 32µM*; RGS4 inh: 6%; LDHA block: -7; S-ASM inh: 2%; Mito fusion yeast: 2%; IDH1 R132H inh: 3%

Results for CCCCN(C(=O)COc1ccc2ccc(=O)oc2c1)C1CC(C)(C)NC(C)(C)C1 ?
LDHA block: 0

Results for COc1cc2c(cc1OC)CN(C(=O)CCc1ncc(-c3ccc(Cl)cc3)o1)CC2 ?
LDHA block: 6

How did O=C(Nc1ccc([N+](=O)[O-])cc1)c1ccccc1F do in these assays?
ClpP mod: 1%; RGS4 inh: 9%[11.4 µM]; LDHA block: 1; S-ASM inh: 2%; Mito fusion yeast: 5%; IDH1 R132H inh: 0%

Results for Cc1ccc(C(=O)NC(NCc2ccccc2)C(Cl)(Cl)Cl)cc1 (stereo not given) ?
ClpP mod: 14µM*; RGS4 inh: 13%; LDHA block: 1; S-ASM inh: 0%; Mito fusion yeast: 9%; IDH1 R132H inh: 8%

What do the screens show for `COc1cccc(NC(=O)CN(C)C(=O)C(Sc2ccccc2)c2ccccc2)c1` (stereo not given)?
ClpP mod: 28µM*; RGS4 inh: -2%; LDHA block: 1; S-ASM inh: -5%; Mito fusion yeast: 14%; IDH1 R132H inh: 9%

What do the screens show for `CN(C)CCNC(=O)/C(=C/c1ccc(-c2ccc(Cl)cc2Cl)o1)NC(=O)c1ccccc1`?
ClpP mod: -7%; RGS4 inh: -1%; LDHA block: -5; S-ASM inh: 24%; Mito fusion yeast: -11%; IDH1 R132H inh: 2%

How did O=C1CC(C(=O)Nc2ccc3c(c2)OCCO3)N=C(N2CCN(c3ccccc3)CC2)N1 (stereo not given) do in these assays?
LDHA block: 3

What do the screens show for `Cc1c2cnn(-c3ccccc3)c(=O)c2c(C)n1C(C)C(=O)NCc1ccccn1` (stereo not given)?
LDHA block: 6

Results for Cc1nn(-c2ccccc2)c2sc(C(=O)OCn3nnc4ccccc4c3=O)cc12 ?
ClpP mod: 10µM*; RGS4 inh: 20%; LDHA block: -2; S-ASM inh: -5%; Mito fusion yeast: 9%; IDH1 R132H inh: -7%

Results for O=C(N/N=C/c1cc(Br)ccc1O)c1cccc(N2CCCC2=O)c1 ?
ClpP mod: 2%; RGS4 inh: -2%; LDHA block: -4; S-ASM inh: -1%; Mito fusion yeast: 4%; IDH1 R132H inh: -3%

What do the screens show for `Cc1ccc(-c2csc(N3CCC[C@@H]3C(=O)NCCn3c(C(F)(F)F)nc4ccccc43)n2)cc1`?
ClpP mod: 1%; RGS4 inh: -23%; LDHA block: 0; S-ASM inh: -6%; Mito fusion yeast: 6%; IDH1 R132H inh: 21%

How did CC1CCC(=C(C#N)c2nc(-c3cc4ccccc4oc3=O)cs2)CC1 (stereo not given) do in these assays?
ClpP mod: 3.5µM*; RGS4 inh: inconclusive; LDHA block: -6; S-ASM inh: 24%; Mito fusion yeast: 25%; IDH1 R132H inh: 1%

How did O=C(Nc1cc(C(F)(F)F)ccc1N1CCOCC1)c1n[nH]c(=O)c2ccccc12 do in these assays?
ClpP mod: -1%; RGS4 inh: -8%; LDHA block: -5; S-ASM inh: -12%; Mito fusion yeast: 8%; IDH1 R132H inh: 12µM*

Results for COc1ccc(-c2nc3nc(C)cc(C)n3n2)cc1 ?
ClpP mod: 16µM*; RGS4 inh: 1%; LDHA block: -2; S-ASM inh: 0%; Mito fusion yeast: -1%; IDH1 R132H inh: 0%

Results for CCSc1nc(=O)c2c(n1C)NC(=O)CC2c1ccc(C)cc1C (stereo not given) ?
LDHA block: 6
